Source: the supplement of paper PMC10933113
Unmarked numbers belong to inactive results.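 How the source made its calls: active = curve rank above 3; inactive = curve rank 0.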

system: KeratinoSens (HaCaT ARE-luciferase) cells; experiment: Nrf2/ARE luciferase activation call in qHTS KeratinoSens assay (1 = active, 0 = inactive)

Row | SMILES | Nrf2/ARE luciferase activation call
1 | CC(CN(C)C)CN1c2ccccc2CCc2ccccc21.O=C(O)/C=C\C(=O)O (configuration not stated) | not active ARE inducer (skin sensitizer alert)
2 | CCCC[N+]1(C)CCCCC1.O=S(=O)([O-])C(F)(F)F | not active ARE inducer (skin sensitizer alert)
3 | CCn1cc[n+](C)c1C.O=S(=O)([O-])C(F)(F)F | not active ARE inducer (skin sensitizer alert)
4 | O=C(O)/C=C/C(=O)O.OCCOCCN1CCN(C2=Nc3ccccc3Sc3ccccc32)CC1.OCCOCCN1CCN(C2=Nc3ccccc3Sc3ccccc32)CC1 | not active ARE inducer (skin sensitizer alert)
5 | CC1(C)S[C@@H]2[C@H](NC(=O)Cc3ccccc3)C(=O)N2[C@H]1C(=O)O.CC1(C)S[C@@H]2[C@H](NC(=O)Cc3ccccc3)C(=O)N2[C@H]1C(=O)O.c1ccc(CNCCNCc2ccccc2)cc1 | not active ARE inducer (skin sensitizer alert)
6 | CCCC[n+]1ccccc1C.O=S(=O)([O-])C(F)(F)F | not active ARE inducer (skin sensitizer alert)
7 | CN1CCC(=C2c3ccccc3Sc3ccccc32)CC1.O=C(O)/C=C\C(=O)O | not active ARE inducer (skin sensitizer alert)
